Source: PubChem BioAssay (Sanford-Burnham Center for Chemical Genomics)
A selection: hits, their analogues and other compounds. The true share with any hit is near 0.71%.
TAG inh = reduces triacylglycerol accumulation in H9c2 cells | Nile Red lipid (TAG) fluorescence; cells loaded with 200 µM oleic acid | inhibition, % at 12.5 µM | 230,000 compounds, 0.66% hits;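 active means pattern-corrected inhibition of lipid staining of at least 50% with the nuclear-stain viability signal not falling by more than 50%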;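 further: 0% = DMSO wells and 100% = triacsin C control wells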
MIN6 prolif-1 = induces beta-cell replication in MIN6 cells | MIN6 cells proliferation, ATPlite luminescence, 48 h; cells starved in 0.2% serum; 100% = growth in 10% serum | proliferation, % at 10 µM | 330,000 compounds, 0.29% hits | AID 2380;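 active means compounds whose signal lies at least 3.5 SD above the mean of all wells on their plate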;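 further: 0% = DMSO-treated cells in low-serum medium and 100% = 10% serum control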
hiPSC survival = enhancers of human iPSC single-cell survival; survival enhancement, % at 20 µM; hiPSC single-cell survival, ATPlite luminescence; 100% = ROCK inhibitor wells, 0% = DMSO; 360,000 compounds, 0.044% hits; in the data active means survival enhancement above about 18%;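 further: cells exposed to compounds for 16 hours before the ATP read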
MIN6 prolif-2 = confirmation of inducers of beta-cell replication in MIN6 cells; proliferation increase, % at 50 µM; 920 tested, under 10 active; shares compounds with MIN6 prolif-1; MIN6 beta-cell proliferation, ATPlite luminescence, 48 h; cells kept in 0.2% serum; scaled between 0.2% and 10% serum;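 active means proliferation increase above 40% at any of the four tested concentrations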
The depositor's hits bear a star; nt = not tested or not shown.

SMILES	TAG inh	MIN6 prolif-1	hiPSC survival	MIN6 prolif-2
CN1CCN(CC(C)(C)NS(=O)(=O)c2ccccc2)CC1	4.9	-0.3	1.2	nt
COCCCn1c(-c2ccc(OC)cc2)nc2c1c(=O)[nH]c(=O)n2Cc1ccccc1	nt	0.0*	1.8	-4.0
CSc1ncnc2c1ncn2CCCNCc1ccccn1	0.2	nt	4.9	nt
CN(CC(=O)Nc1c(Cl)cccc1Cl)C(=O)CCNS(=O)(=O)c1ccccc1C(F)(F)F	5.5	11.9*	-0.4	0.0
CCC[C@H](CN[C@@H](CNC)[C@H](C)O)NCCc1ccc(OC)cc1	4.6	-0.5	-1.9	nt
O=C(Nc1ccccc1Cl)c1cc(C2CCCCN2C(=O)c2cccs2)on1 (stereo unspecified)	-8.4	nt	-0.1	nt
OCc1cn(-c2ccccc2)nc1-c1ccc(-c2nn(-c3ccccc3)cc2CO)cc1	-12.8	-2.3	1.3	nt
CC1=C(C(=O)Nc2ccccc2)C(c2ccncc2)C(C#N)=C(SCC(=O)NC2CC2)N1 (stereo unspecified)	-12.9	8.3*	0.7	2.5
CCOC(=O)c1cc2c(=O)n3ccccc3nc2n(Cc2ccco2)c1=NC(=O)c1cccnc1	13.8	9.5*	2.3	-4.7
Cc1ccccc1N1CCN(c2ccccc2NC(=O)/C=C\C(=O)O)CC1	6.3	nt	0.3	nt
CCOC(=O)C1CCN(C(=O)CC(NS(=O)(=O)c2ccc(OC)cc2)C(C)C)CC1 (stereo unspecified)	25.7	6.2*	2.6	2.4
Cc1c(O)cnc2nn(-c3ccccc3)c(=N)n12	nt	nt	0.4	nt
CCn1c(=N)n(CC(=O)c2ccc(Br)s2)c2ccccc21	6.0	-5.3	-0.4	nt
O=S1(=O)N[C@@H](Cc2ccccc2)COc2cccc(N3CCC[C@@H]3CO)c21	nt	nt	-0.2	nt
COC(C(=O)Nc1ccnn1C1CCN(Cc2ccc(C)s2)CC1)c1ccccc1 (stereo unspecified)	-19.0	9.2*	-0.6	-2.7
COc1cccc(CN(CC2CCCO2)S(=O)(=O)c2ccc(-n3cnnn3)c(OC)c2)c1 (stereo unspecified)	1.3	9.3*	1.3	0.5
COC(=O)[C@H]1C[C@@]2(O)CN(S(=O)(=O)c3ccc(C)cc3)C[C@@]2(OC(=O)NC2CCCC2)C[C@H]1C(=O)OC	7.5	nt	-0.3	nt
COC(=O)c1ccc(Oc2cc(C)nc(Cl)n2)cc1	nt	-2.3	-1.0	nt
COc1cccc(CN2CCC(C(=O)NC(C)c3cccc4ccccc34)CC2)c1 (stereo unspecified)	-8.3	nt	-2.0	nt
COC(=O)[C@]12CCCCC=C1N(Cc1ccc(Cl)cc1Cl)C(=O)[C@H](CC(=O)N1CCSCC1)C2	nt	nt	0.4	nt
CCOC(=O)C1CSc2[nH]c(=O)sc2C1c1ccccc1 (stereo unspecified)	-4.1	11.7*	-0.3	-3.9
O=S(=O)(c1cnccc1N1CCN(/N=C/c2ccccc2)CC1)N1CCCCC1	2.6	5.6*	13.8	0.1
O[C@@H](c1cc(C(F)(F)F)nc2c(C(F)(F)F)cccc12)[C@H]1CCCCN1	131.9	-8.3	-4.6	nt
CCC(C)(C(=O)NC1CCCC1)N(Cc1ccco1)C(=O)c1ccc2c(c1)OCO2 (stereo unspecified)	nt	8.7*	-1.1	-4.5
CC(C)=CCC[C@H](C)C[C@@H]1CC2=C(C(=O)OC(C)(C)O2)[C@@H](c2ccc(F)cc2)O1	nt	nt	-0.4	nt
SMILES	TAG inh	MIN6 prolif-1	hiPSC survival	MIN6 prolif-2
CC1(c2ccc3c(c2)OCO3)NC(=O)N(CC(=O)Nc2ccccc2[N+](=O)[O-])C1=O (stereo unspecified)	-5.7	14.0*	-0.4	-0.4
COc1ccc(/C(C)=N/NC(=O)CNC(=O)c2cccnc2)c(OC)c1	nt	6.4*	-0.6	1.4
CC(=O)c1cc2cccc(OC3(C)CCN(Cc4ccc(-c5ccccn5)cc4)C3)c2o1 (stereo unspecified)	-8.3	nt	7.1	nt
COc1cc(OC)cc(C2=Cc3ccccc3C(CC(=O)c3ccco3)N2c2ccc(-c3cncnc3)cc2)c1 (stereo unspecified)	nt	nt	0.2	nt
O=C(Nc1nnc([C@@H]2C[C@H](O)[C@@H](CO)O2)s1)c1cccc2ccccc12	-7.4	nt	-2.6	nt
CCNc1nc(SC(C)C(=O)Nc2ccccc2)nc(N2CCOCC2)n1 (stereo unspecified)	30.7	1.1	-2.3	nt
Cc1ccc(Nc2nc(N/N=C/c3c[nH]c4ccccc34)nc(N3CCOCC3)n2)cc1	nt	-2.7	-3.4	nt
O=C1NC[C@H](Cc2ccccc2)N(C[C@@H]2CCCN2C[C@H](Cc2ccccc2)N2C[C@H](Cc3ccccc3)N(CCc3ccccc3)C(=O)C2=O)C1=O	nt	nt	-0.2	nt
COC(=O)c1cc(C)nc(Nc2nc(C(N)Cc3ccc(Cl)cc3)cs2)n1 (stereo unspecified)	13.0	nt	-2.4	nt
COc1ccc(NC(=O)N(C)[C@H]2C[C@H]3c4[nH]c5ccc(-c6ccc(OC)cc6)cc5c4CCN3C(=O)[C@H]2[C@H](C)O)cc1	23.5	nt	-1.9	nt
COc1ccc(N2CCN(C(=O)c3c(C)nn(-c4ccccc4)c3C)CC2)cc1	nt	0.6	-1.0	nt
NS(=O)(=O)c1ccc(N2C(=O)CCCC2=O)cc1	12.9	nt	2.7	nt
COc1ccc(-c2csc(NC(=O)CCN3C(=O)C4CC=CCC4C3=O)n2)cc1OC (stereo unspecified)	17.9	12.7*	-0.6	-4.1
O=C(NCc1cccnc1)c1cccn1-c1ncc(C(F)(F)F)cc1Cl	0.0	8.8*	1.6	-0.8
CCN(CC(=O)Nc1c(F)cccc1F)C(=O)CCNS(=O)(=O)c1ccccc1C(F)(F)F	-7.2	3.3	1.0	nt
CN1CCN(C(=O)CCCN2C(=O)/C(=C/c3ccccc3)SC2=S)CC1	nt	7.5*	-0.2	-6.3
Cc1ccc(C2=CC(c3ccccc3)n3ncnc3N2)cc1 (stereo unspecified)	13.3	12.1*	0.1	-6.3
CN(C)CCCN(C(=O)CCc1ccccc1)c1nc2ccc(F)cc2s1	nt	0.0	2.5	nt
O=C(CCc1nc2ccccc2c(=O)[nH]1)Nc1ccccc1N1CCCCC1	-2.2	nt	-2.4	nt
COc1ccc(Cn2c(=O)c3[nH]cnc3n(-c3ccccc3C)c2=O)cc1	-1.3	10.1*	0.3	7.8
CC1CC=C(O)C12OCC(C)(C)CO2 (stereo unspecified)	-7.5	nt	4.9	nt
CCNC(=O)C1(C)CCN(C(=O)c2ccc(-c3ccccc3)cc2)C1 (stereo unspecified)	-14.3	nt	0.6	nt
C=CCC[C@H](CCCCC)OC(=O)/C=C/[C@@H](O)[C@H](O)C[C@H](O)CC=C	nt	nt	0.1	nt
CCN1C(=O)[C@H]2[C@@H](c3ccc(C(F)(F)F)cc3)N[C@]3(CCCN(Cc4ccco4)C3=O)[C@H]2C1=O	10.2	nt	1.9	nt
O=S1(=O)C[C@@H](N2CCC(Cc3ccccc3)CC2)[C@H](COCc2ccccc2)N1	-19.5	nt	-0.4	nt
SMILES	TAG inh	MIN6 prolif-1	hiPSC survival	MIN6 prolif-2
Cc1ccc(OCCN2C(=O)NC3(CCc4ccccc4C3)C2=O)cc1 (stereo unspecified)	-3.4	7.2*	2.6	-5.5
CC1CC(C)CN(C(CCc2ccccc2)C(=O)NC2CCCCC2)C1 (stereo unspecified)	nt	nt	-1.7	nt
CC(=O)c1cccc(NC(=O)CSc2nc3ccccc3c(=O)n2CCCN2CCOCC2)c1	9.7	-1.9	-0.6	nt
CCc1nc2ccc(C(=O)N3CCN(c4ccccc4)CC3)cn2c1N(CCC(C)C)CCN(C)C	10.8	nt	-2.7	nt
Cc1ccc(C(=O)Nc2ccc(Cl)cn2)cc1S(=O)(=O)N1CCOCC1	5.2	-2.7	-0.5	nt
N#Cc1c2c(c(NCCN3CCOCC3)n3c1nc1ccccc13)CCCC2	0.7	7.5*	-0.2	4.9
CC1(C(=O)NCc2cccs2)Cc2c(-c3ccccc3)ccnc2O1 (stereo unspecified)	4.0	nt	-3.9	nt
